Source: PubChem BioAssay AID623970 (The Scripps Research Institute Molecular Screening Center, 2012)
Where “and” joins values, the source holds several entries; their conditions need not be identical. Equal entries are not always repeated. A number with no mark means an inactive call. Calls of active or inactive are those of the source. Rule as the data show it: active = IC50 below about 90 µM; inactive = the rest.

Assay: DNA binding via SYBR dye displacement, late-stage follow-up, artefact control for HCV NS3 helicase inhibitor project, biochemical, fluorescence (AID 623970)
Compound `Cc1ccc2nc(-c3ccc4nc(-c5ccc(NC(=O)c6cc(F)cc(C(F)(F)F)c6)cc5)sc4c3)sc2c1S(=O)(=O)O` has an IC50 greater than 100 µM.
In the case of `Cc1ccc2nc(-c3ccc4nc(-c5ccc(NC(=O)c6ccc(CNC(=O)OCC7c8ccccc8-c8ccccc87)cc6)cc5)sc4c3)sc2c1S(=O)(=O)O`, the IC50 is reported as 56 µM (active).
For `Cc1ccc2nc(-c3ccc4nc(-c5ccc(NC(=O)c6ccncc6)cc5)sc4c3)sc2c1S(=O)(=O)O`, the IC50 was greater than 100 µM.
With `Cc1ccc2nc(-c3ccc4nc(-c5ccc(NC(=O)c6ccc7nc(-c8ccc(NC(=O)OCC9c%10ccccc%10-c%10ccccc%109)cc8)sc7c6)cc5)sc4c3)sc2c1S(=O)(=O)O` the IC50 was 22 µM (active).
With `COc1cccc2c(=O)c3cc(Cl)cc(C(=O)Nc4cc(Cl)ccn4)c3[nH]c12` the IC50 was greater than 100 µM.
Work on `Cc1ccc2nc(-c3ccc(NC(=O)c4ccc(NC(=O)c5ccc(C(F)(F)F)cc5)cc4)cc3)sc2c1S(=O)(=O)O` yielded an IC50 greater than 100 µM.
With `Cc1ccc2nc(-c3ccc4nc(-c5ccc(NC(=S)Nc6ccccc6)cc5)sc4c3)sc2c1S(=O)(=O)O` the IC50 was 30 µM (active).
`CC(=O)Nc1ccc(-c2nc3ccc(-c4nc5ccc(C)c(S(=O)(=O)O)c5s4)cc3s2)cc1` gave an IC50 greater than 100 µM.
In the case of `Cc1ccc2nc(-c3ccc4nc(-c5ccc(NC(=O)c6ccc7ccccc7c6)cc5)sc4c3)sc2c1S(=O)(=O)O`, the IC50 is reported as 36 µM (active) and 25 µM (active).
Work on `Cc1ccc2nc(-c3ccc(NC(=O)c4ccc(NC(=O)c5ccc(N)cc5)cc4)cc3)sc2c1S(=O)(=O)O` yielded an IC50 greater than 100 µM.
Compound `Cc1ccc2nc(-c3ccc4nc(-c5ccc(NC(=O)Nc6ccccc6)cc5)sc4c3)sc2c1S(=O)(=O)O` has an IC50 greater than 100 µM.
With `Cc1ccc2nc(-c3ccc4nc(-c5ccc(NC(=O)c6ccc(NC(=O)OCC7c8ccccc8-c8ccccc87)cc6)cc5)sc4c3)sc2c1S(=O)(=O)O` the IC50 was 6 µM (active).
With `Cc1ccc2nc(-c3ccc4nc(-c5ccc(NC(=O)c6cc(C(F)(F)F)cc(C(F)(F)F)c6)cc5)sc4c3)sc2c1S(=O)(=O)O` the IC50 was 86 µM (active).
For `CN1CCN(Cc2cc(CN3CCN(C)CC3)c(O)c(=O)c(CN3CCN(C)CC3)c2)CC1`, the IC50 was 72 µM (active).
For `Cc1ccc2nc(-c3ccc4nc(-c5ccc(NC(=O)Nc6ccc(F)cc6)cc5)sc4c3)sc2c1S(=O)(=O)O`, the IC50 was 74 µM (active).
With `Cc1ccc2nc(-c3ccc(N)cc3)sc2c1S(=O)(=O)O` the IC50 was greater than 100 µM.
With `Cc1ccc2c(sc(-c3ccc4c(c3)sc(-c3ccc5c(c3)sc(-c3ccc(N(C)C)cc3)[n+]5C)[n+]4C)[n+]2C)c1S(=O)(=O)O` (tested in a mixture with another compound) the IC50 was 61 µM (active).
For `Cc1ccc2nc(-c3ccc4nc(-c5ccc(NCc6ccccc6)cc5)sc4c3)sc2c1S(=O)(=O)O`, the IC50 was 27 µM (active).
`Cc1ccc2nc(-c3ccc4nc(-c5ccc(NC(=O)c6ccc(N(C)C)cc6)cc5)sc4c3)sc2c1S(=O)(=O)O` gave an IC50 greater than 100 µM.
With `COc1ccc(S(=O)(=O)Nc2ccc(-c3nc4ccc(-c5nc6ccc(C)c(S(=O)(=O)O)c6s5)cc4s3)cc2)cc1` the IC50 was 42 µM (active).
For `Cc1ccc2nc(-c3ccc4nc(-c5ccc(NC(=O)c6ccc7nc(-c8ccc(N)cc8)sc7c6)cc5)sc4c3)sc2c1S(=O)(=O)O`, the IC50 was 68 µM (active).
In the case of `Cc1ccc2nc(-c3ccc4nc(-c5ccc(NC(=O)Nc6ccc(C(F)(F)F)cc6)cc5)sc4c3)sc2c1S(=O)(=O)O`, the IC50 is reported as 18 µM (active).
For `Cc1cc2sc(-c3ccc(N)cc3)nc2cc1S(=O)(=O)O`, the IC50 was greater than 100 µM.
Work on `Cc1ccc2nc(-c3ccc(NC(=O)c4ccc(NC(=O)OCC5c6ccccc6-c6ccccc65)cc4)cc3)sc2c1S(=O)(=O)O` yielded an IC50 greater than 100 µM.
For `Cc1ccc2nc(-c3ccc(NC(=O)c4ccc(N)cc4)cc3)sc2c1S(=O)(=O)O`, the IC50 was greater than 100 µM.
For `Cc1cc(C(O)(c2ccc(Nc3ccccc3)cc2)c2ccc(Nc3ccc(S(=O)(=O)O)cc3)cc2)ccc1N` (centres undefined), the IC50 was 17 µM (active).
In the case of `Cc1ccc2nc(-c3ccc4nc(-c5ccc(NC(=O)c6cccc7ccccc67)cc5)sc4c3)sc2c1S(=O)(=O)O`, the IC50 is reported as 30 µM (active).
`Cc1ccc2nc(-c3ccc4nc(-c5ccc(NC(=O)c6cccc(C(F)(F)F)c6F)cc5)sc4c3)sc2c1S(=O)(=O)O` gave an IC50 greater than 100 µM.
With `O=C(CCCCCCC(=O)Nc1ccc(-c2nc3ccccc3[nH]2)cc1)Nc1ccc(-c2nc3ccccc3[nH]2)cc1` the IC50 was 14 µM (active).
For `Cc1ccc2nc(-c3ccc(NC(=O)c4ccc(NC(=O)Nc5ccccc5)cc4)cc3)sc2c1S(=O)(=O)O`, the IC50 was greater than 100 µM.
With `Cc1ccc2nc(-c3ccc4nc(-c5ccc(NC(=O)c6ccc(Cl)c(Cl)c6)cc5)sc4c3)sc2c1S(=O)(=O)O` the IC50 was 30 µM (active).
Compound `Cc1ccc2nc(-c3ccc(NC(=O)c4ccc(NC(=S)Nc5ccccc5)cc4)cc3)sc2c1S(=O)(=O)O` has an IC50 greater than 100 µM.
For `Cc1ccc2nc(-c3ccc4nc(-c5ccc(NC(=O)c6cccnc6)cc5)sc4c3)sc2c1S(=O)(=O)O`, the IC50 was greater than 100 µM.
Compound `Cc1ccc2nc(-c3ccc4nc(-c5ccc(NC(=O)c6cc(F)ccc6C(F)(F)F)cc5)sc4c3)sc2c1S(=O)(=O)O` has an IC50 greater than 100 µM.
